Results filed as inconclusive are left out. A number with no mark means an inactive call. Activity calls are given as the source filed them. Calls come from the whole dose curve; as a rule, active = well fitted cell-killing curve with a large enough effect; inconclusive = small, poorly fitted or top-dose-only effect, or effect the other way; inactive = flat fitted curve, though single readings scatter.
What follows are molecules tested on Tov112D (assay: Primary qHTS to identify gynecologic anti-cancer compounds using libraries of approved drugs and bioactive compounds (AID 1345084; note: nearly all actives have a fitted effect of over 55% in size)). Details: Gynecologic cancer cell panel viability, ATPlite luminescence, 48 h; series mostly up to 57.5 µM; activity change, negative = cytotoxicity: at the top concentration.
Outline: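 Measured: luminescence after ATPlite addition (15 min, RT). Exposure: 48 h, 37 C, 5% CO2.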
% is set by controls: 0 for no effect and ±100 for the full control effect; potency is the fitted concentration of half-maximal effect.

Going from `CC1(C)CC[C@]2(C(=O)O[C@@H]3O[C@H](CO)[C@@H](O)[C@H](O)[C@H]3O)CC[C@]3(C)C(=CCC4[C@@]5(C)CC[C@H](O[C@@H]6O[C@H](C(=O)O)[C@@H](O)[C@H](O)[C@H]6O)C(C)(C)C5CC[C@]43C)C2C1` (stereo partly specified) to `C[C@@H]1O[C@@H](O[C@H]2[C@H](O)[C@@H](C(=O)O)O[C@@H](O[C@H]3CC[C@@]4(C)C(CC[C@]5(C)C4CC=C4C6CC(C)(C)CC[C@]6(C(=O)O)CC[C@]45C)C3(C)C)[C@@H]2O[C@@H]2OC[C@@H](O)[C@H](O)[C@H]2O)[C@H](O)[C@H](O)[C@H]1O` (stereo partly specified), the activity change, negative = cytotoxicity falls from 11.2% [at 11.6 µM] to 4.42% [at 11.6 µM].

Going from `CN(C)CCn1cc(S(=O)(=O)c2cccc(F)c2)c2cccnc21` to `CC[C@@](C)(Nc1ccnc(-c2c[nH]c3ncccc23)n1)C(=O)NCC(F)(F)F`, the “activity change, negative = cytotoxicity” value falls from 6.63% to -0.98%.

Compared with `C[C@H](NC(c1cccc(C[P+](=O)O)c1)[C@H](C)O)c1ccc(Cl)c(Cl)c1` (stereo partly specified), `O=C(CCc1ccccc1)N1CCC(O)(Cn2cnc3cc(Cl)ccc3c2=O)CC1` is lower in “activity change, negative = cytotoxicity” value: 14% for the first, 2.46% for the second.

Compared with `O=C(Nc1ccc(-c2ccncc2)cc1)N[C@H](CO)c1ccccc1`, `Cc1ccc(F)cc1C(=O)Nc1ccc(C(=O)N2Cc3cccn3Cc3ccccc32)c(Cl)c1` is lower in “activity change, negative = cytotoxicity” value: 4.25% for the first, -15.7% for the second.

First: CC(C)(F)C[C@@H](N[C@@H](c1ccc(-c2ccc(S(C)(=O)=O)cc2)cc1)C(F)(F)F)C(=O)NC1(C#N)CC1
Second: Cc1ccc(-c2c(C(=O)CF)n(CCCO)c3ncnc(N)c23)cc1
The “activity change, negative = cytotoxicity” value of the first is lower: -1.79% for the first, -0.231% for the second.

Compared with `CC1=C(C(=O)O)/C(=C\CO[C@@H]2O[C@H](CO)[C@@H](O)[C@H](O)[C@H]2O)C(OC(=O)/C=C/c2ccc(O)cc2)C1` (stereo partly specified), `C=C1C(O)C[C@@H]2C(C(=O)O)=CO[C@@H](O[C@@H]3O[C@H](CO)[C@@H](O)[C@H](O)[C@H]3OC(=O)c3ccc(O)cc3)[C@H]12` (stereo partly specified) is higher in “activity change, negative = cytotoxicity” value: -0.756% [at 25.3 µM] for the first, 6.63% [at 25.3 µM] for the second.

Going from `C=C[C@H]1[C@H](O[C@@H]2O[C@H](CO)[C@@H](O)[C@H](O)[C@H]2O)OC=C(C(=O)OC)[C@H]1C[C@@H]1c2cc(O)c(O)cc2CCN1C(C)=O` to `O=C(O)CC(=O)OC[C@H]1O[C@@H](Oc2ccc3c(c2)OC[C@H]2c4cc5c(cc4O[C@@H]32)OCO5)[C@H](O)[C@@H](O)[C@@H]1O`, the “activity change, negative = cytotoxicity” value rises from -3.26% [at 25.3 µM] to 0.926% [at 25.3 µM].

Going from `C=CC(C)(C)c1[nH]c2ccccc2c1C[C@@H]1NC(=O)[C@H](Cc2c[nH]c3ccccc23)NC1=O` to `CC1=CC2/C=C(\C)CC[C@@H](O)[C@@H](O)[C@@H]3O[C@@H]3C(=O)[C@]23C(=O)N[C@@H](CC(C)C)[C@@H]3[C@@H]1C` (stereo partly specified), the “activity change, negative = cytotoxicity” value falls from -1.47% [at 25.3 µM] to -4.27% [at 25.3 µM].

With `COC(=O)CCC(=O)OC[C@]1(C)CCC[C@@]2(C)C3CC[C@]4(C)C=CC3(CCC12)C4` (stereo partly specified) the “activity change, negative = cytotoxicity” value was -3.3% [at 25.3 µM].

In the case of `C=C1C(=O)O[C@@H]2/C=C(\C)C(=O)/C=C/[C@](C)(O)C[C@@H](OC(=O)C(C)C)[C@@H]12`, the Potency was 15.8 µM (active).

Going from `C=C1CCC2C(C)(C)C(O)CCC2(C)C1CCC(C)CCO` (stereo unspecified) to `C[C@@H]1[C@H]2[C@H](O[C@@H]3O[C@H](CO)[C@@H](O)[C@H](O)[C@H]3O)OC=C(C(=O)O)[C@H]2C[C@@H]1O`, the “activity change, negative = cytotoxicity” value rises from -11.4% [at 38.5 µM] to -3.48% [at 38.5 µM].

`C[C@@H]1O[C@@H](O[C@H]2[C@H](O)[C@@H](O[C@@H]3O[C@H](CO)[C@@H](O)[C@H](O[C@@H]4O[C@H](CO)[C@@H](O)[C@H](O)[C@H]4O)[C@H]3O)[C@H](O[C@H]3CC[C@@]4(C)C(=CC[C@@H]5C4CC[C@@]4(C)C5C[C@@H]5OC6(CC[C@@](C)(CO[C@@H]7O[C@H](CO)[C@@H](O)[C@H](O)[C@H]7O)O6)[C@@H](C)[C@@H]54)C3)O[C@@H]2CO)[C@H](O)[C@H](O)[C@H]1OC1OC(CO)C(O)C(O)C1O` (stereo partly specified) showed an activity change, negative = cytotoxicity of 5.26% [at 6.55 µM].

From PubChem BioAssay (NCATS)
